Screening data deposited in PubChem BioAssay by Buhrlage Lab, Dana-Farber Cancer Institute and Novartis Institutes for BioMedical Research (Cambridge, Mass).
In the library only some 11% were active in any assay of this set; here they are far more common.
USP17 block: blocks human USP17 ubiquitin-rhodamine cleavage. A8MUK1. purified USP17, Ub-rhodamine cleavage fluorescence, 3 h. inhibition, % at 50 µM. hit rate 6.5% among 47,000
USP30 block: blocks human USP30 ubiquitin-rhodamine cleavage. purified USP30, Ub-rhodamine cleavage fluorescence. inhibition, % at 25 µM. hit rate 5.3% among 47,000. AID 1645860
USP28 inh: inhibitors of human USP28 deubiquitinase; hit rate 3% among 47,000; Q96RU2; purified USP28, Ub-rhodamine cleavage fluorescence, 30 min; inhibition, % at 25 µM; AID 1645857
Target sequence (Q96RU2 whole entry, looked up): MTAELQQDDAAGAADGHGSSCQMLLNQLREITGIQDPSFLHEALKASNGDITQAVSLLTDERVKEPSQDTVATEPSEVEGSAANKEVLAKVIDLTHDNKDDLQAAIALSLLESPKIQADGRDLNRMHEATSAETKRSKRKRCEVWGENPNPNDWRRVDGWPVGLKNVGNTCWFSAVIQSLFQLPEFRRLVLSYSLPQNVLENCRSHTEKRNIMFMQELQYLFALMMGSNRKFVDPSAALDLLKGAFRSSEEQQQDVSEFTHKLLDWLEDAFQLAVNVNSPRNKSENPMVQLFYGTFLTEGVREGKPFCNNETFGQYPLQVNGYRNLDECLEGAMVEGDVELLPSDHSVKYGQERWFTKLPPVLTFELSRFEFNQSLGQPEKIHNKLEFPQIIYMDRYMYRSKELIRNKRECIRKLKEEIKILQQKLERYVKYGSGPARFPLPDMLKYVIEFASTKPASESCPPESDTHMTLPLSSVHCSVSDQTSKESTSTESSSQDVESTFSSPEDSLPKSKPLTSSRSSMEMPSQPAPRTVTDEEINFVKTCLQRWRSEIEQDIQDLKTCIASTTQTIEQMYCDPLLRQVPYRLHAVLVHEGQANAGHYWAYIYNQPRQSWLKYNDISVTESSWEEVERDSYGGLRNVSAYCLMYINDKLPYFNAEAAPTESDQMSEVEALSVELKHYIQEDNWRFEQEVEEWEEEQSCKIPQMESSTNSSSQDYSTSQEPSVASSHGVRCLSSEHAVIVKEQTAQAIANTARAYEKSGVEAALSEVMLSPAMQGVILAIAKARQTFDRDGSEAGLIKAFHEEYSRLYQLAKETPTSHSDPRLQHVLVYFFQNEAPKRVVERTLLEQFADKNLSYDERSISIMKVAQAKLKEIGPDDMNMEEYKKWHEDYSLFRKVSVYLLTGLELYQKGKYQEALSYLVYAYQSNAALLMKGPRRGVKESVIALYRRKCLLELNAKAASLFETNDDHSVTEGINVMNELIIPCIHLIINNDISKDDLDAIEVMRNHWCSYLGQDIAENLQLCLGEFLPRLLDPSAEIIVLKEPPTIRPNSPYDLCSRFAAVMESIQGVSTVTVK
Numbers without * were called inactive; i = inactive; . = no result shown. No stated cut-off is given here; in the data, active means inhibition above about 30%; inactive means the rest.

SMILES	USP17 block	USP30 block	USP28 inh
O=C(COc1ccccc1-c1nnc(-c2ccccc2)o1)NCc1ccccc1Cl	-6	-3	-2
Cc1ccc2oc(SCC(=O)Nc3ccccc3)nc2n1	3	3	-4
COc1ccc(C(=O)CSc2nnc(Cc3cc(=O)[nH]c(=O)[nH]3)n2-c2ccccc2)cc1	0	-85	5
COc1ccc(CN2C(=O)c3nc4ccccc4n3CC2(C)C(=O)NC2CCCCC2)cc1 (stereo unspecified)	0	13	2
CCc1ccc(NC(=O)C2CCN(c3nc4nc[nH]c(=O)c4s3)CC2)cc1	14	34*	-3
COc1cccc(CNC(=O)N2CCN(C(C)=O)CC3(CC(=O)N(C)C3)C2)c1 (stereo unspecified)	-14	-1	-6
Cn1cc2nc(SCC(=O)Nc3ccc(Cl)cc3F)n(CC3CC3)c(=O)c2n1	18	-21	-2
Cc1cccc(OCC(=O)Oc2ccc(-n3cnnn3)cc2)c1C	0	-2	1
COc1cc(CCNC(=O)Cc2cccc(Br)c2)ccc1OCc1ccccc1	23	48*	24
COCCN1CC2(CCN(C(=O)c3ccc[nH]3)CC2)COc2ccccc2S1(=O)=O	-9	0	1
CCN(C(=O)Cn1cccc(S(=O)(=O)N2CCCC2)c1=O)c1ccccc1	-6	-36	-7
O=C(O)c1cccc(S(=O)(=O)Nc2ccc(Cc3ccncc3)cc2)c1	-21	-9	-8
Cc1ccc(CNC(=O)c2cc(OCc3ccccc3)nc3ccccc23)cc1	15	15	-1
CCCCOc1ccc2c(C)c(CC(=O)N3CC[C@@]4(O)CCCC[C@H]4C3)c(=O)oc2c1C	6	2	3
Cn1ncc(Cl)c1C(=O)Nc1ccc2nc(NC(=O)C3CCCCC3)sc2c1	38*	12	8
O=C(NCc1ccccc1)c1nc(CS(=O)(=O)c2ccc(Cl)cc2)no1	-8	-33	8
CS(=O)(=O)c1cc(C#N)c(N2CCN(C(=O)c3cc(Cl)nc(Cl)c3)CC2)nc1-c1ccccc1C(F)(F)F	0	15	7
O=C(Nc1cccc(F)c1)c1cc(-c2ccncc2)n(-c2ccc(F)cc2)n1	6	15	2
Cc1c(C)n(Cc2ccncc2)c2ncnc(NCCCN(C)C)c12	8	15	8
Cc1ccccc1-c1nc(-c2ccc(S(=O)(=O)N3CCOCC3)cc2)no1	12	29	15
NC(=O)c1cc(CC2CCCN(C(=O)c3cccc(F)c3)CC2)ncn1 (stereo unspecified)	-3	2	0
CCOc1ccc(CCNC(=O)c2ccc3c(SCC(=O)O)c4c(nc3c2)CCC4)cc1OCC	34*	-4	42*
Cc1ccc(-c2cc(C(=O)Nc3ccc4c(c3)OCCO4)c3ccccc3n2)o1	39*	-41	7
O=C(CCc1nc2cccnc2n1Cc1ccccc1)NCCc1ccc(Cl)cc1	-7	-20	-11
O=C(Cn1ncc2c(N3CCCCCC3)ncnc21)NCc1ccccc1	29	70*	26
SMILES	USP17 block	USP30 block	USP28 inh
COc1ccc(NC(=O)C(C)OC(=O)CNC(=O)c2ccc(Cl)cc2Cl)cc1 (stereo unspecified)	-23	24	1
O=C(Nc1ccccc1)c1ccc(-c2nc(-c3ccc(Cl)cc3)cs2)cc1	-1	-9	-4
O=C(CN1C(=O)C(O)(c2cccc(F)c2)c2ccccc21)Nc1ccccc1F (stereo unspecified)	9	11	13
Cc1ccc(S(=O)(=O)N2CCC3(CC2)NC(=O)c2ccccc2N3)c(C)c1	62*	-5	3
COC(=O)c1ccc(NS(=O)(=O)c2c[nH]c3ccc([N+](=O)[O-])cc23)cc1	45*	28	14
Cc1cc(F)ccc1NS(=O)(=O)c1c[nH]c2ccc([N+](=O)[O-])cc12	46*	42*	8
Cc1cc(C)cc(-n2ccn3c(CCC(=O)Nc4cccc(F)c4)nnc3c2=O)c1	1	-9	-7
O=C(NCC1CCCO1)N1CCCn2nc(-c3cccnc3)cc2C1 (stereo unspecified)	7	1	5
CC(C)N1CC[C@@H]2[C@H]1C(=O)NC[C@H](CCC(=O)N1CCN(c3ccccc3)CC1)N2C	-61	-3	4
CC1(C)Cc2c(sc3nc(Cc4ccccc4)nc(SCC(=O)Nc4ccccc4)c23)CO1	35*	56*	18
CCN(c1ccc(NC(=O)CSc2nnc(-c3ccccc3)n2-c2ccc(OC)c(OC)c2)cc1)C(C)C	63*	46*	41*
COc1ccc(CNC(=O)CN(C(=O)CCC(=O)Nc2ccccn2)c2ccc(OC)cc2)cc1	23	18	4
CCOc1cc(N2CCOCC2)c(OCC)cc1NC(=O)CCc1ccc(S(=O)(=O)N2CCOCC2)cc1	-9	-22	4
O=C(Cc1cccc2ccccc12)NCc1ccc2[nH]c3c(c2c1)CCCC3	-5	-160	-25
CC(C)(C)Cc1nnc(-c2cnc3onc(C4CC4)c3c2)o1	-14	-116	-23
Cc1ccc(Cn2nnc(-c3ccccc3Cl)n2)cc1	15	16	64*
CCc1noc(-c2c(C)cc(C)n2CC(=O)Nc2cc(C)ccc2C)n1	5	16	0
Cc1c(C(=O)CSc2ncnc3c2oc2ccccc23)c2ccccc2n1C	21	16	0
CC(C)(C)c1ccc(S(=O)(=O)Nc2ccc(Cc3ccncc3)cc2)cc1	-5	36*	2
Fc1ccc(-c2ccc(SCc3nc(-c4ccc(Cl)cc4)no3)nn2)cc1	-37	-43	-14
Clc1ccc(Cl)c(-c2nc(-c3cccs3)no2)c1	3	-19	2
C[C@H]1C2CC(C[C@@H]1O)C(C)(C)O[C@H]2c1ccc(OCCN2CCCC2=O)cc1 (stereo partly specified)	4	0	10
Cc1cccc(NC(=O)C(=O)c2cn(CC(=O)N3CCOCC3)c3ccccc23)c1C	-8	-45	-35
COc1ccccc1OCC(=O)Nc1ccc2c(c1)CN(C(=O)c1ccco1)CC2	33*	22	36*
Nc1ncncc1-c1noc([C@@H]2CCCN2Cc2cnc3ccccc3c2)n1	-16	-13	-16
SMILES	USP17 block	USP30 block	USP28 inh
c1ccc(OCc2nc(-c3ccn4cnnc4c3)no2)cc1	-1	-40	24
C=C[C@@]1(C)CC[C@@]2(C)[C@@H](CC[C@]3(C)C(C)=C(O)C(=O)C[C@H]23)C1	43*	37*	12
CCOC(=O)N1CCC(NC(=O)c2sc(-c3ccc(F)cc3)nc2C)CC1	20	19	16
Cc1ccccc1C(=O)N1CC(C(=O)NC2CCCC2)C2(CCOCC2)C1 (stereo unspecified)	5	4	-2
Fc1cccc(-n2cc(-c3noc(-c4ccc[nH]4)n3)nn2)c1	43*	77*	46*
COc1ccc(NC(=O)C2C3C=CC4(O3)C2C(=O)N(Cc2ccccc2)C4C(=O)NC2CCCCC2)cc1 (stereo unspecified)	12	40*	0
Cc1ccc(NC(=O)CSc2nc3nc(C)ccc3o2)cc1	0	0	-1
CC(=O)N1Cc2cc(C)ccc2OC2(CCN(CC(=O)N3CCCCC3)CC2)C1	-3	7	-4
O=C(c1c(F)cccc1F)N1CCC2(CC1)NC(=O)N(CCOc1ccccc1)C2=O	0	1	2
CC(OC(=O)c1ccc(N(C)C)cc1)C(=O)NC1CCCC1 (stereo unspecified)	17	16	14
